Screening data as filed in PubChem.
In the library only some 5.4% were active in any assay of this set; here they are far more common.
SKKanGAS inh – inhibitors of SKKanGAS S. pyogenes growth in kanamycin (SK-promoter or general growth effect). BacTiter-Glo, 6 h. inhibition, % at 7.5 µM. 300,000 tested, 1.3% active;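 active = mean replicate score, as percent of positive control median, at least 50; inconclusive = mean below 50 but one replicate at or above 50; inactive = mean and every replicate below 50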;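 note: strain carries kanamycin resistance gene driven by streptokinase promoter and grows in 40 µg/ml kanamycin; loss of luminescence reflects streptokinase promoter inhibition or plain growth inhibition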
CSC inhib – blocks cancer stem cells | AID 2717 | cancer stem cell-like cells viability, luminescence | inhibition, % at 7.5 µM | 300,000 tested, 1.1% active; in the data active = inhibition above about 75%; inconclusive = no clear call, values can overlap the other calls; tested in HMLE shEcad cells
Mdm2-MdmX inh – human Mdm2/MdmX binding inhibition. SaOS-2 split-luciferase Mdm2/MdmX complementation, luminescence. 330,000 tested, 3% active. inhibition, % at 8 µM. O15151+Q00987;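 active = inhibition of at least 50% at 8 µM in the primary screen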
Calb FLC – affects C. albicans growth with fluconazole; C. albicans CaCi-2 (fluconazole-resistant clinical isolate) + fluconazole, Alamar Blue growth, 48 h; growth inhibition, % (concentration not given with the values); 300,000 tested, 0.57% active;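 active = growth inhibition above about 58% in most replicates, limit read from the data, passing the limit was not always enough; inconclusive = exactly half the replicates above a set limit; inactive = most replicates below a set limit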;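 note: all wells also contain fluconazole at 8 µg/ml as a sub-toxic cotreatment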
MPTP inh – permeability transition pore inhibition | isolated mouse mitochondria, Ca2+ swelling absorbance, 30 min | 360,000 tested, 1.4% active | AID 602449 | inhibition, % at 10 µM;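 active = inhibition of 50% or more, scaled per plate between neutral and stimulator controls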
Beta cell apopt – blocks beta cell apoptosis. AID 435005. 300,000 tested, 0.8% active. INS-1E cytokine-induced death, ATP luminescence, 48 h; percent of positive-control rescue, neutral wells zero. protection from apoptosis, % (concentration not given with the values);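 active = Every replicate reaches about 75%, or at least half do and their mean reaches it too, limit read from the data; inconclusive = At least half of replicates reach the limit but their mean does not; inactive = Under half of replicates reach the limit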;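 note: higher means more ATP so stronger rescue from cytokine killing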
Mdm2 MdmX conf – human Mdm2/MdmX binding inhibition, confirmed | shares compounds with Mdm2-MdmX inh | luminescent assay | inhibition, % at 8 µM | 10,000 tested, 55% active | AID 489028; in the data active = inhibition above about 40%
FLuc counter – inhibits full-length luciferase, flagging false Mdm2/MdmX hits. shares compounds with Mdm2-MdmX inh. SaOS-2 full-length luciferase counterscreen, luminescence. inhibition, % at 8 µM. 6,200 tested, 77% active;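 active = mean inhibition at 8 µM reaching about 37%, which flags the compound as non-specific, limit read from the data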;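 note: p53-null SaOS-2 cells with luciferase driven by a doxycycline-inducible promoter; compound on cells about two nights before reading with doxycycline added after day one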
Rh123 counter – membrane potential counter-screen of mitochondrial pore inhibitors | shares compounds with MPTP inh | isolated mitochondria, Rhodamine 123 fluorescence | inhibition, % at 10 µM | 5,000 tested, 78% active | AID 624504; in the data active = inhibition above about 22%
Each line names hits and unclear results; the compound was inactive in the other large screens (follow-up assays come after a bar, where shown).

O=C(O)CCCNS(=O)(=O)c1cccs1	none
NC(=S)NNC(=O)Nc1cccc(Cl)c1	none
O=C(Cc1ccc([N+](=O)[O-])cc1)Nc1cc(C(F)(F)F)cc(C(F)(F)F)c1	Mdm2-MdmX inh 51, MPTP inh 77 | Mdm2 MdmX conf 75 | FLuc counter 63 | Rh123 counter 98
N#CC(c1ccc(Cl)cc1)c1ccc2c(C(F)(F)F)cc(C(F)(F)F)nc2n1 (configuration not stated)	Mdm2-MdmX inh 99, MPTP inh 87, Beta cell apopt 124 | Mdm2 MdmX conf 95 | FLuc counter inactive | Rh123 counter 108
C=CCn1c(Cc2ccc(OC)cc2)nnc1SCC(=O)NCCc1ccccc1	none
Cc1cccnc1NC(=S)Nc1ncccc1C	none
COc1ccccc1NC(=O)N(C)C[C@H]1OCc2cnnn2CCCC(=O)N([C@H](C)CO)C[C@H]1C	none (no result: SKKanGAS inh, CSC inhib, Mdm2-MdmX inh, Calb FLC, Beta cell apopt)
Cc1cc(/C=N/n2c(COc3ccccc3)nc3ccccc3c2=O)c(O)c([N+](=O)[O-])c1	CSC inhib inconclusive, Mdm2-MdmX inh 59, MPTP inh 79 | Mdm2 MdmX conf 47 | FLuc counter 40 | Rh123 counter 33
Cc1ccc(OC(F)F)c(NC(=O)Nc2cccc(C(F)(F)F)c2)c1	Mdm2-MdmX inh 88, MPTP inh 96 | Mdm2 MdmX conf 59 | FLuc counter inactive | Rh123 counter 73
Cc1cc(C)c2sc(N(CCCN(C)C)C(=O)c3ccc(S(=O)(=O)N(C)C4CCCCC4)cc3)nc2c1	Mdm2-MdmX inh 97, MPTP inh 77 (no result: Beta cell apopt) | Mdm2 MdmX conf 48 | FLuc counter 79 | Rh123 counter inactive
N#Cc1ccc(NC(=O)Nc2ccc(Cl)cc2)cc1	SKKanGAS inh 55.5, Mdm2-MdmX inh 84.8, MPTP inh 105.0, Beta cell apopt 105.3 (no result: CSC inhib) | Mdm2 MdmX conf 88.4 | FLuc counter 44.7 | Rh123 counter 88.9
O=C(COC(=O)Cc1cccc(C(F)(F)F)c1)NC(=O)NC1CCCC1	none (no result: SKKanGAS inh, Calb FLC)
COc1ccc(CCN2CCC(Nc3nc4ccccc4n3Cc3ccc(F)cc3)CC2)cc1	Mdm2-MdmX inh 99, MPTP inh 83 (no result: Calb FLC) | Mdm2 MdmX conf 91 | FLuc counter 47 | Rh123 counter inactive
NS(=O)(=O)c1ccc(Sc2nc3ccccc3s2)c([N+](=O)[O-])c1	Mdm2-MdmX inh 78.9, MPTP inh 59.6 | Mdm2 MdmX conf 81.8 | FLuc counter 55.9 | Rh123 counter 43.0
C[n+]1c2n(c3ccccc31)N=C(c1cc(C(C)(C)C)c(O)c(C(C)(C)C)c1)CS2	Mdm2-MdmX inh 78, MPTP inh 94, Beta cell apopt 107 | Mdm2 MdmX conf 75 | FLuc counter 38 | Rh123 counter 103
Cc1c(Cl)cccc1NC(=S)NNc1ncc(C(F)(F)F)cc1Cl	Mdm2-MdmX inh 64, MPTP inh 60 | Mdm2 MdmX conf 72 | FLuc counter 42 | Rh123 counter 76
CC1(C)CC(=O)C2=C(C1)N=C1c3ccccc3C(=O)C1C2c1ccc(Cl)cc1 (configuration not stated)	SKKanGAS inh 49.8, Mdm2-MdmX inh 56.3, MPTP inh 98.5 | Mdm2 MdmX conf inactive | Rh123 counter inactive
C=CCOC(=O)Cn1cnc2c(sc3nc(C)cc(C)c32)c1=O	none
CSc1ccc(OCC(=O)Nc2ccc(N3CCOCC3)c(Cl)c2)cc1	none (no result: CSC inhib, Beta cell apopt)
O=C(N/N=C/c1cn(-c2ccccc2)nc1-c1cccs1)c1ccc(Cl)cc1	Mdm2-MdmX inh 52, MPTP inh 70 | Mdm2 MdmX conf inactive | Rh123 counter 65
